Experimental data taken from the supplement of paper PMC10849652.
Of roughly 7,900 targets only a part is listed; those with a hit were picked by preference. About 0.6% of all pairs of compound and target were hits.

Experiments:
Test in all cases: log2 fold change, soluble protein after heating vs DMSO (PISA); higher = thermal stabilisation; K562 cells, 10 uM, 30 min; active = over 0.2 and 3.5 SD of the protein, either way, in both replicates (recomputed)
erlotinib = compound: C#Cc1cccc(Nc2ncnc3cc(OCCOC)c(OCCOC)cc23)c1 [erlotinib]
In short: (§1)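 K562 cells at 2×10^6 cells/mL were given 10 μM compound for 30 min. Aliquots then went through 3 min of heating across 48°C-58°C, were pooled, and were extracted in PBS with 0.5% NP-40 at 4°C, and the supernatant after 21,000xg for 90 min was quantified by TMTpro 16plex LC-MS/MS with channel sums equalised. Thermal stability relative to control samples, from duplicates, is given as log2 fold change.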

[1] = compound: C/C(=N\NC(=O)C1=CC(=CC=C1)S(=O)(=O)N2CCOCC2)/C3=C(C=CC(=C3)Cl)O
In short: as §1

[2] = compound: C1=CC(=C(C=C1Cl)C2=NC3=NC=CN=C3C(=N2)NC4=CC=NC=C4)F
In short: as §1

[3] = compound: C1=CC(=CC=C1C2=NC3=C(N2)C=C(C=C3)C(=O)N)OC4=CC=C(C=C4)Cl
In short: as §1

[4] = compound: C1=CC2=C(C=CC(=C2)/C=C\3/C(=O)NC(=NCC4=CC=CS4)S3)N=C1
In short: as §1

[5] = compound: C1=CC2=NC=CN=C2C=C1/C=C/3\C(=O)NC(=O)S3
In short: as §1

[6] = compound: C1=CC=C(C=C1)C2=NC(=C(N2)C3=CC=NC=C3)C4=CC(=C(C=C4)Cl)O
In short: as §1

[7] = compound: C1=CC=C2C(=C1)C3=NNC4=CC=CC(=C43)C2=O
In short: as §1

[8] = compound: C1CCN(C1)C(=O)NC2=CC=CC(=C2)NC3=NC=C(C(=N3)NCCC4=CN=CN4)Br
In short: as §1

[9] = compound: C1CN(CCC1(CC2=CC=C(C=C2)Cl)N)C3=NC=NC4=C3C=CN4
In short: as §1

Measured: log2 fold change

PPT1 (UniProt P50897)
inactive: erlotinib 0.01 | [1] -0.011 | [2] 0.018 | [3] -0.003 | [4] 0.04 | [5] 0.007 | [6] 0.01 | [7] 0.024 | [8] 0.036 | [9] -0.009

PRMT8 (UniProt Q9NR22)
inactive: erlotinib -0.008 | [1] 0.03 | [2] 0.159 | [3] -0.067 | [4] 0.099 | [5] -0.005 | [6] 0.122 | [7] 0.042 | [8] 0.012 | [9] 0.028

PTPN12 (UniProt Q05209)
Sequence of UniProt Q05209 (Q05209 whole entry, looked up): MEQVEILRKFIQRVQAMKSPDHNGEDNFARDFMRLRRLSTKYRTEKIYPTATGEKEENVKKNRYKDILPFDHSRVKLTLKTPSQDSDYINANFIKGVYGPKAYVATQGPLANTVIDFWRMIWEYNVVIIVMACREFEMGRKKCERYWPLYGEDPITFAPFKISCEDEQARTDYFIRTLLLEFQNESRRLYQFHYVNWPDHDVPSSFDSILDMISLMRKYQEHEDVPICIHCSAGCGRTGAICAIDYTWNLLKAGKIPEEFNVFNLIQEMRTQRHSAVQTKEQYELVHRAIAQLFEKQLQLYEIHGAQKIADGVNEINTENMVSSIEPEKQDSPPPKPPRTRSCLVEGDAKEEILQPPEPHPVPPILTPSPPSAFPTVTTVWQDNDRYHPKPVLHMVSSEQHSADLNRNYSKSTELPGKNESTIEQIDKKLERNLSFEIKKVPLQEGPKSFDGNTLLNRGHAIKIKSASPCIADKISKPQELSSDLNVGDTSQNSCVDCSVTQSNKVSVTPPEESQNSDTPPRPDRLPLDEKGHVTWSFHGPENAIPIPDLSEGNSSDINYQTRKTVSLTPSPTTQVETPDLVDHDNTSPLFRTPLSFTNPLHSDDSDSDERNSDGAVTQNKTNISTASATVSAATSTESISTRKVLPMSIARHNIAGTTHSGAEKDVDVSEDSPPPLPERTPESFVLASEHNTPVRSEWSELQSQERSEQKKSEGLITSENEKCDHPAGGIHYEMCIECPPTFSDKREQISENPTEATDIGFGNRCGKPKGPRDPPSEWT
inactive: erlotinib 0.005 | [1] -0.007 | [2] -0.011 | [3] 0.004 | [4] 0.022 | [5] 0.101 | [6] -0.021 | [7] -0.036 | [8] -0.039 | [9] -0.05

PURA (UniProt Q00577)
inactive: erlotinib -0.244 | [1] -0.208 | [2] -0.319 | [3] 0.101 | [4] -0.156 | [5] 0.013 | [6] -0.137 | [7] -0.051 | [8] 0.179 | [9] -0.102

PGM3 isoform 4 (UniProt O95394)
Sequence of UniProt O95394 (O95394 whole entry, looked up): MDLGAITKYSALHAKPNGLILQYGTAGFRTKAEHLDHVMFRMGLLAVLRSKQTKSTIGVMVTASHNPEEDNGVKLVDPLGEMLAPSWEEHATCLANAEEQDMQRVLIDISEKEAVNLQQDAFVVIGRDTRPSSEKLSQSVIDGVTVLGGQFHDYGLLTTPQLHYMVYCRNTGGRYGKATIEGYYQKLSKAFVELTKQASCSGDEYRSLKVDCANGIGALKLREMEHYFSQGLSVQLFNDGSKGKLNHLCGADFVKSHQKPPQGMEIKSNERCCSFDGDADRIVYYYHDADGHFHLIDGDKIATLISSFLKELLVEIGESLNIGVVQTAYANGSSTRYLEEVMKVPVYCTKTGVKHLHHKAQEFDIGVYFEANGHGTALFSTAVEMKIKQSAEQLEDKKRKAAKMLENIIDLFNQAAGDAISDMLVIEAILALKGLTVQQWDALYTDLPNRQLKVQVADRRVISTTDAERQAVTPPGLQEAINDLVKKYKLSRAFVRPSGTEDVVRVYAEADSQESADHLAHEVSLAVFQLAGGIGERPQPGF
inactive: erlotinib 0.001 | [1] 0.094 | [2] 0.045 | [3] 0.103 | [4] 0.092 | [5] 0.001 | [6] 0.042 | [7] 0.064 | [8] -0.005 | [9] -0.053

PUM1 isoform 3 (UniProt Q14671)
Sequence of UniProt Q14671 (Q14671 whole entry, looked up): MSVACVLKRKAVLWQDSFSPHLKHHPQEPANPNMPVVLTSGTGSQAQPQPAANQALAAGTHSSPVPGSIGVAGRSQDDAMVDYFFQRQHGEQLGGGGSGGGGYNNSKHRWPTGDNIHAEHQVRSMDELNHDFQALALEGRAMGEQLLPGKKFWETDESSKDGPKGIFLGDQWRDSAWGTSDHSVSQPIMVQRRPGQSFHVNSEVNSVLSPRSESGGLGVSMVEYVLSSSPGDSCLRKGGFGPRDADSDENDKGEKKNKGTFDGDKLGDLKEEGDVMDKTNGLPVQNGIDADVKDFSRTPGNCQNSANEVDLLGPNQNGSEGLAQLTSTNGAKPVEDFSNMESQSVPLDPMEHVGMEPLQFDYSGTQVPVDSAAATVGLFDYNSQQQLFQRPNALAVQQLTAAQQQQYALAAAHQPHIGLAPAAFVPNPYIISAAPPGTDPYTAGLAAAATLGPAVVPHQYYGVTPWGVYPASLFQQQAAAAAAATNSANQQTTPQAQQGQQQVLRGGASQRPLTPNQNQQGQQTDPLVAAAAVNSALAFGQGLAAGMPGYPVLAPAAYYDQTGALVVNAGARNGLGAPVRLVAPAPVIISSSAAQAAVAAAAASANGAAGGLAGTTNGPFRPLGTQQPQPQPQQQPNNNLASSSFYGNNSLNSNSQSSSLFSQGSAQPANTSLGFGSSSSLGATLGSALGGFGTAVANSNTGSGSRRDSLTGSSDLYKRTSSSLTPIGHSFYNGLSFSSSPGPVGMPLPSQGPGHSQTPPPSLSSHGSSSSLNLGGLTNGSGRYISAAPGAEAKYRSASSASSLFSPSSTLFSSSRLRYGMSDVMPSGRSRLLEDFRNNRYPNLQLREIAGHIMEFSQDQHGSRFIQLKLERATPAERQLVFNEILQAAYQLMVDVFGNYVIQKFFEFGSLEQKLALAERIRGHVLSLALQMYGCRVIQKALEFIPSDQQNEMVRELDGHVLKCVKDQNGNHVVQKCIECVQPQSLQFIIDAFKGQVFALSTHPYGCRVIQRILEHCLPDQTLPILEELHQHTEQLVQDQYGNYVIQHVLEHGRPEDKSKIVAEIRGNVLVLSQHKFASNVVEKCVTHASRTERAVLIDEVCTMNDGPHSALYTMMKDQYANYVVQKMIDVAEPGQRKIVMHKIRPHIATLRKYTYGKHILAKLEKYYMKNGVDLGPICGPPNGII
inactive: erlotinib -0.023 | [1] 0 | [2] 0.04 | [3] 0.034 | [4] 0.047 | [5] 0.003 | [6] -0.013 | [7] 0.003 | [8] -0.057 | [9] 0.028

PMM2 (UniProt O15305)
inactive: erlotinib 0.03 | [1] -0.034 | [2] 0.008 | [3] -0.02 | [4] 0.023 | [5] 0.003 | [6] -0.014 | [7] -0.019 | [8] -0.004 | [9] 0.05

PSMC1 (UniProt P62191)
inactive: erlotinib -0.093 | [1] -0.063 | [2] -0.034 | [3] 0.037 | [4] -0.027 | [5] -0.028 | [6] -0.017 | [7] 0.029 | [8] 0.012 | [9] -0.004

PDCD6 (UniProt O75340)
inactive: erlotinib -0.006 | [1] 0.038 | [2] 0.066 | [3] 0.004 | [4] 0.034 | [5] 0.02 | [6] -0.061 | [7] 0.029 | [8] 0.024 | [9] -0.048

POLR2A (UniProt P24928)
inactive: erlotinib -0.018 | [1] -0.019 | [2] -0.008 | [3] 0.024 | [4] 0.013 | [5] 0.039 | [6] 0.019 | [7] 0.026 | [8] 0.111 | [9] -0.042

PTP4A2 (UniProt Q12974)
inactive: erlotinib -0.054 | [1] 0.03 | [2] 0.134 | [3] 0.049 | [4] 0.018 | [5] -0.051 | [6] 0.205 | [7] -0.125 | [8] -0.029 | [9] -0.097

PPT2 isoform 3 (UniProt Q9UMR5)
inactive: erlotinib 0 | [1] 0.056 | [2] 0.033 | [3] -0.001 | [4] -0.026 | [5] -0.02 | [6] 0.038 | [7] 0.039 | [8] -0.012 | [9] 0.031

PRKAB1 (UniProt Q9Y478)
Sequence of UniProt Q9Y478 (Q9Y478 whole entry, looked up): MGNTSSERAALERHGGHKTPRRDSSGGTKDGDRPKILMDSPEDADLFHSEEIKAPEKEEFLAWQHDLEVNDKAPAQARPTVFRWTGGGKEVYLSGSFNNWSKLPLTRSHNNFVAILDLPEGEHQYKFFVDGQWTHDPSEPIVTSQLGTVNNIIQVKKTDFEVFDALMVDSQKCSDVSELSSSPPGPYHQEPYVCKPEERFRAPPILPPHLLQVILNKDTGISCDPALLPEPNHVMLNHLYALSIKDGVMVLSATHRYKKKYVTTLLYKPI
inactive: erlotinib 0.043 | [1] 0.15 | [2] 0.052 | [3] -0.011 | [4] -0.06 | [5] 0.024 | [6] 0.019 | [7] 0.026 | [8] -0.076 | [9] 0.068

PFAS (UniProt O15067)
inactive: erlotinib -0.011 | [1] 0.141 | [2] 0.066 | [3] 0.205 | [4] 0.034 | [5] -0.22 | [6] 0.087 | [7] 0.068 | [8] -0.01 | [9] -0.146

PHKA1 (UniProt P46020)
inactive: erlotinib -0.028 | [1] -0.101 | [2] -0.051 | [3] 0.003 | [4] 0.057 | [5] 0.024 | [6] 0.152 | [7] -0.095 | [8] -0.105 | [9] -0.026

PRCP (UniProt P42785)
Sequence of UniProt P42785 (P42785 whole entry, looked up): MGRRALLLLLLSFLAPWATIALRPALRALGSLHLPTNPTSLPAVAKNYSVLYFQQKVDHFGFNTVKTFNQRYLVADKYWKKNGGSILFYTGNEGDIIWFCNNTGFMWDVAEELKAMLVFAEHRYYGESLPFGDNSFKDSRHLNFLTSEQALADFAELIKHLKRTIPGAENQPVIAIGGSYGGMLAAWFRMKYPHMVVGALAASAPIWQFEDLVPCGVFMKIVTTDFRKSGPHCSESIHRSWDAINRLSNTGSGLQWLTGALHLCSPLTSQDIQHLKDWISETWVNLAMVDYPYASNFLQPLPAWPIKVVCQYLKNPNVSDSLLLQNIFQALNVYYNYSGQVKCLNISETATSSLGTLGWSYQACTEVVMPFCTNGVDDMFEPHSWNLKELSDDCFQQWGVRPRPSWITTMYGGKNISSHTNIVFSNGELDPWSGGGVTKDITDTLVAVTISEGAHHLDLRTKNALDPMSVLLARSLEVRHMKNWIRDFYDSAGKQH
inactive: erlotinib -0.028 | [1] 0.013 | [2] 0.049 | [3] -0.025 | [4] -0.052 | [5] 0.014 | [6] -0.019 | [7] -0.001 | [8] 0.038 | [9] 0.052

PTPMT1 (UniProt Q8WUK0)
inactive: erlotinib -0.009 | [1] -0.017 | [2] 0.202 | [3] 0.053 | [4] 0.009 | [5] 0.015 | [6] 0.03 | [7] 0.013 | [8] -0.001 | [9] -0.045

PARP1 (UniProt P09874)
inactive: erlotinib 0.076 | [1] 0.135 | [2] 0.042 | [3] -0.005 | [4] 0.098 | [5] -0.042 | [6] 0.137 | [7] 0.35 | [8] -0.078 | [9] -0.042

PRPF38A (UniProt Q8NAV1)
inactive: erlotinib -0.032 | [1] 0.035 | [2] -0.01 | [3] 0.049 | [4] 0 | [5] -0.046 | [6] 0 | [7] -0.08 | [8] 0.008 | [9] 0.018

PSMD1 (UniProt Q99460)
Sequence of UniProt Q99460 (Q99460 whole entry, looked up): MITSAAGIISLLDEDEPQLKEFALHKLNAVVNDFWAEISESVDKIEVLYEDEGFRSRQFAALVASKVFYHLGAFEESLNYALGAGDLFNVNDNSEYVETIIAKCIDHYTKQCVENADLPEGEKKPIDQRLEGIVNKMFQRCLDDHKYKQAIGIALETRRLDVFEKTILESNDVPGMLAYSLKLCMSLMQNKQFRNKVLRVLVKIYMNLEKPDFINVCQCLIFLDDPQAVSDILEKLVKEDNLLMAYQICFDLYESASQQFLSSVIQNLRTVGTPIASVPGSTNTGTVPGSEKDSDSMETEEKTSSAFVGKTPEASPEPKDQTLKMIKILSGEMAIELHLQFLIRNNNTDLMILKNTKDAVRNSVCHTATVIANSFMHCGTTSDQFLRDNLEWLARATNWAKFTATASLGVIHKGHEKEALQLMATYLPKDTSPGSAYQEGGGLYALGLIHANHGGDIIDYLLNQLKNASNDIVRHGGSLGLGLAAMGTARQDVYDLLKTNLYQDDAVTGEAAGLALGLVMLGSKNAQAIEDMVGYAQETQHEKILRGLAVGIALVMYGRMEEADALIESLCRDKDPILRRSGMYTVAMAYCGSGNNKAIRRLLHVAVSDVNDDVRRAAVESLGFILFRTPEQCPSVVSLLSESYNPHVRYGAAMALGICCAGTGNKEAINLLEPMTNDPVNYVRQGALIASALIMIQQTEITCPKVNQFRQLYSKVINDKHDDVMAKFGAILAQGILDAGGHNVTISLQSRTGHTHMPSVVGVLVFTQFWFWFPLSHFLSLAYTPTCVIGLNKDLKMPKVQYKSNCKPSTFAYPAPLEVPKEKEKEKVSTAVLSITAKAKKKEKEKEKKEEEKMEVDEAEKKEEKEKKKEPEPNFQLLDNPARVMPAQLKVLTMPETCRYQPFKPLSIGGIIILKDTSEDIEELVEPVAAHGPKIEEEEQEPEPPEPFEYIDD
inactive: erlotinib -0.08 | [1] -0.074 | [2] 0.028 | [3] 0.021 | [4] -0.061 | [5] -0.018 | [6] 0.062 | [7] 0.034 | [8] 0.001 | [9] -0.025

PRKAG1 isoform 3 (UniProt P54619)
Sequence of UniProt P54619 (P54619 whole entry, looked up): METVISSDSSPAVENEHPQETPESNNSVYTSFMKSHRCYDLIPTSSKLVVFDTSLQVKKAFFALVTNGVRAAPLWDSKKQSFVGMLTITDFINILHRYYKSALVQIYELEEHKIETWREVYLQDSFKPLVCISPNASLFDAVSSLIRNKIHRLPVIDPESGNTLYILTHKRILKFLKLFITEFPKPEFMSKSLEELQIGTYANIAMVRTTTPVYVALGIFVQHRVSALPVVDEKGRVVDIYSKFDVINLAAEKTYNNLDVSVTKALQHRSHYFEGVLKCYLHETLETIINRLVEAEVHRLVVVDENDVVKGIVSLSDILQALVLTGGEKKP
inactive: erlotinib 0.025 | [1] 0.038 | [2] -0.016 | [3] -0.012 | [4] 0.083 | [5] 0.032 | [6] 0.037 | [7] -0.015 | [8] -0.007 | [9] 0.045

PCYT1B (UniProt Q9Y5K3)
Sequence of UniProt Q9Y5K3 (Q9Y5K3 whole entry, looked up): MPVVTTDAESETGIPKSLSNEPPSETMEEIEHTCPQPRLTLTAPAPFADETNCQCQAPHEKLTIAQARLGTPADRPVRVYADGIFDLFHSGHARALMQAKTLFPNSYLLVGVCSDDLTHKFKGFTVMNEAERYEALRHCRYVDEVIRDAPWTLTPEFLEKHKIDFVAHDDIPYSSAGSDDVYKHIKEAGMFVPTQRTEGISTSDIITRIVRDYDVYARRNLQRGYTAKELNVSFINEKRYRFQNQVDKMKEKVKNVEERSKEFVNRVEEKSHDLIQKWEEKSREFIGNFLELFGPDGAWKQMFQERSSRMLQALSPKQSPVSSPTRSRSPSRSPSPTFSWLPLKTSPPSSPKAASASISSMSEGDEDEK
inactive: erlotinib 0.05 | [1] 0.068 | [2] -0.043 | [3] 0.023 | [4] 0.078 | [5] 0.079 | [6] -0.066 | [7] 0.004 | [8] 0.01 | [9] -0.003

PEF1 (UniProt Q9UBV8)
inactive: erlotinib -0.053 | [1] 0.108 | [2] 0.079 | [3] -0.029 | [4] 0.134 | [5] -0.064 | [6] 0.109 | [7] 0.035 | [8] -0.008 | [9] -0.069

PRKCB isoform 2 (UniProt P05771)
inactive: erlotinib 0.038 | [1] 0.031 | [2] 0.038 | [3] 0 | [4] 0.086 | [5] 0.004 | [6] 0.021 | [7] 0.037 | [8] 0 | [9] -0.067

PPIL4 (UniProt Q8WUA2)
inactive: erlotinib 0.011 | [1] 0.056 | [2] -0.049 | [3] 0.043 | [4] -0.023 | [5] 0 | [6] 0.04 | [7] -0.009 | [8] -0.06 | [9] -0.044

PTGR2 (UniProt Q8N8N7)
inactive: erlotinib -0.015 | [1] -0.027 | [2] 0.016 | [3] -0.023 | [4] 0.365 | [5] -0.01 | [6] 0.062 | [7] 0.056 | [8] -0.023 | [9] 0.131

PSMD13 (UniProt Q9UNM6)
inactive: erlotinib -0.091 | [1] -0.026 | [2] -0.076 | [3] 0.002 | [4] -0.02 | [5] 0.013 | [6] -0.002 | [7] 0.044 | [8] -0.008 | [9] -0.069

POLR1A (UniProt O95602)
inactive: erlotinib -0.055 | [1] -0.236 | [2] 0.031 | [3] 0.058 | [4] 0.04 | [5] 0.005 | [6] 0.079 | [7] -0.096 | [8] 0 | [9] 0.125

PLA2G15 (UniProt Q8NCC3)
inactive: erlotinib 0.064 | [1] 0.004 | [2] 0.038 | [3] -0.02 | [4] 0.026 | [5] 0.035 | [6] -0.007 | [7] 0.021 | [8] 0.01 | [9] 0.052

PRPF40A (UniProt O75400)
inactive: erlotinib 0.082 | [1] 0.083 | [2] -0.087 | [3] 0.012 | [4] 0.032 | [5] 0.007 | [6] -0.037 | [7] -0.135 | [8] -0.129 | [9] -0.124
